Among all 5,500 compounds or so, about 2,000 (36%) were called active. Another 18% or so got no clear call; they are omitted. Rule as the data show it: active = normalized growth mostly below about 0.91 (no sharp cut-off); inconclusive = no clear call, values can overlap the other calls; inactive = mostly above about 0.92. Some of the results follow.
Test: chemical genetic growth profiling, strain panel (AID 1159580);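 also: tested at 20 µM; growth read once vehicle control cultures reached saturation at 30 °C; 1 = growth at the plate median or of vehicle wells; lower values mean less growth of the strain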
Conditions: growth OD

Measured: normalized growth

OCC(O)C(O)C(O)C(O)C(O)CO (configuration not stated)
inactive: S. cerevisiae deletion strains, locus YKL009W, strain mrt4, active compounds read low 1.05 | S. cerevisiae deletion strains, locus YKL068W, active compounds read low 0.98 | S. cerevisiae deletion strains, locus YKL085W, strain MDH1 (second series), active compounds read low 1 | S. cerevisiae deletion strains, locus YKL085W, strain MDH1, active compounds read low 1 | S. cerevisiae deletion strains, locus YKL160W, strain elf1, active compounds read low 1.01 | S. cerevisiae deletion strains, locus YKL190W, strain CNB1, active compounds read low 1.02 | S. cerevisiae deletion strains, locus YKR001C, strain vps1, active compounds read low 1.01 | S. cerevisiae deletion strains, locus YKR026C, strain gcn3, active compounds read low 1.01 | S. cerevisiae deletion strains, locus YKR091W, strain srl3, active compounds read low 0.997 | S. cerevisiae deletion strains, locus YLL001W, strain dnm1, active compounds read low 0.995 | S. cerevisiae deletion strains, locus YLL026W, active compounds read low 0.999 | S. cerevisiae deletion strains, locus YLL041C, strain sdh2, active compounds read low 0.998 | S. cerevisiae deletion strains, locus YLR027C, strain aat2, active compounds read low 0.997 | S. cerevisiae deletion strains, locus YLR039C, strain RIC1, active compounds read low 1.14 | S. cerevisiae deletion strains, locus YLR058C, strain SHM2, active compounds read low 1 | S. cerevisiae deletion strains, locus YLR102C, strain apc9, active compounds read low 0.987 | S. cerevisiae deletion strains, locus YLR113W, strain HOG1, active compounds read low 0.965 | S. cerevisiae deletion strains, locus YLR221C, strain rsa3, active compounds read low 1.01 | S. cerevisiae deletion strains, locus YLR258W, strain gsy2, active compounds read low 1 | S. cerevisiae deletion strains, locus YLR262C, strain YPT6 (second series), active compounds read low 1 | S. cerevisiae deletion strains, locus YLR268W, strain sec22, active compounds read low 0.998 | S. cerevisiae deletion strains, locus YLR320W, strain mms22, active compounds read low 0.985 | S. cerevisiae deletion strains, locus YLR330W, strain CHS5, active compounds read low 0.992 | S. cerevisiae deletion strains, locus YLR342W, strain FKS1 (second series), active compounds read low 0.998 | S. cerevisiae deletion strains, locus YLR342W, strain FKS1, active compounds read low 0.993 | S. cerevisiae deletion strains, locus YLR357W, strain rsc2, active compounds read low 0.974 | S. cerevisiae deletion strains, locus YLR370C, strain arc18, active compounds read low 0.999 | S. cerevisiae deletion strains, locus YLR371W, strain rom2, active compounds read low 1.03 | S. cerevisiae deletion strains, locus YLR384C, strain iki3, active compounds read low 0.995 | S. cerevisiae deletion strains, locus YLR418C, strain cdc73, active compounds read low 1 | S. cerevisiae deletion strains, locus YML016C, strain PPZ1, active compounds read low 0.988 | S. cerevisiae deletion strains, locus YML032C, strain rad52, active compounds read low 0.987 | S. cerevisiae deletion strains, locus YML120C, strain ndi1, active compounds read low 0.988 | S. cerevisiae deletion strains, locus YML124C, strain tub3, active compounds read low 0.988 | S. cerevisiae deletion strains, locus YMR058W, strain fet3, active compounds read low 0.997 | S. cerevisiae deletion strains, locus YMR078C, strain ctf18, active compounds read low 0.989 | S. cerevisiae deletion strains, locus YMR125W, strain sto1, active compounds read low 0.973 | S. cerevisiae deletion strains, locus YMR129W, active compounds read low 0.99 | S. cerevisiae deletion strains, locus YMR205C, strain PFK2, active compounds read low 1 | S. cerevisiae deletion strains, locus YMR223W, strain ubp8, active compounds read low 1.01 | S. cerevisiae deletion strains, locus YMR231W, strain pep5, active compounds read low 0.998 | S. cerevisiae deletion strains, locus YMR307W, strain GAS1, active compounds read low 1.12 | S. cerevisiae deletion strains, locus YNL067W, strain RPL9B, active compounds read low 1.02 | S. cerevisiae deletion strains, locus YNL071W, strain lat1, active compounds read low 1 | S. cerevisiae deletion strains, locus YNL153C, strain GIM3, active compounds read low 1.03 | S. cerevisiae deletion strains, locus YNL183C, strain NPR1, active compounds read low 0.932 | S. cerevisiae deletion strains, locus YNL209W, strain ssb2, active compounds read low 1 | S. cerevisiae deletion strains, locus YNL233W, strain BNI4, active compounds read low 1.06 | S. cerevisiae deletion strains, locus YNL248C, strain rpa49, active compounds read low 0.99 | S. cerevisiae deletion strains, locus YNL250W, strain rad50, active compounds read low 0.987 | S. cerevisiae deletion strains, locus YNL271C, strain bni1, active compounds read low 1.01 | S. cerevisiae deletion strains, locus YNL298W, strain CLA4, active compounds read low 0.99 | S. cerevisiae deletion strains, locus YNL307C, strain MCK1, active compounds read low 0.992 | S. cerevisiae deletion strains, locus YNL322C, strain KRE1 (second series), active compounds read low 0.999 | S. cerevisiae deletion strains, locus YNR049C, strain mso1, active compounds read low 0.987 | S. cerevisiae deletion strains, locus YNR052C, strain pop2, active compounds read low 1.03 | S. cerevisiae deletion strains, locus YOL006C, strain TOP1, active compounds read low 1.14 | S. cerevisiae deletion strains, locus YOL012C, strain htz1 0.757 | S. cerevisiae deletion strains, locus YOL147C, strain pex11, active compounds read low 0.998 | S. cerevisiae deletion strains, locus YOR001W, strain rrp6, active compounds read low 1 | S. cerevisiae deletion strains, locus YOR061W, strain CKA2, active compounds read low 0.984 | S. cerevisiae deletion strains, locus YOR069W, strain VPS5, active compounds read low 1 | S. cerevisiae deletion strains, locus YOR070C, strain gyp1, active compounds read low 0.995 | S. cerevisiae deletion strains, locus YOR080W, strain dia2, active compounds read low 0.985 | S. cerevisiae deletion strains, locus YOR083W, strain WHI5, active compounds read low 0.996 | S. cerevisiae deletion strains, locus YOR106W, strain vam3, active compounds read low 1.01 | S. cerevisiae deletion strains, locus YOR136W, strain idh2, active compounds read low 1.01 | S. cerevisiae deletion strains, locus YOR144C, strain elg1, active compounds read low 0.991 | S. cerevisiae deletion strains, locus YOR184W, strain ser1, active compounds read low 0.982 | S. cerevisiae deletion strains, locus YOR231W, strain MKK1, active compounds read low 0.961 | S. cerevisiae deletion strains, locus YOR265W, strain rbl2, active compounds read low 0.989 | S. cerevisiae deletion strains, locus YOR270C, strain vph1, active compounds read low 0.994 | S. cerevisiae deletion strains, locus YOR290C, strain snf2, active compounds read low 0.989 | S. cerevisiae deletion strains, locus YOR316C, strain cot1, active compounds read low 0.984 | S. cerevisiae deletion strains, locus YPL051W, strain arl3, active compounds read low 1 | S. cerevisiae deletion strains, locus YPL055C, strain LGE1, active compounds read low 0.97 | S. cerevisiae deletion strains, locus YPL078C, strain atp4, active compounds read low 0.992 | S. cerevisiae deletion strains, locus YPL106C, strain sse1, active compounds read low 0.989 | S. cerevisiae deletion strains, locus YPL240C, strain hsp82, active compounds read low 0.989 | S. cerevisiae deletion strains, locus YPL241C, strain CIN2, active compounds read low 0.998 | S. cerevisiae deletion strains, locus YPL256C, strain CLN2, active compounds read low 0.968 | S. cerevisiae deletion strains, locus YPR119W, strain clb2, active compounds read low 0.997 | S. cerevisiae deletion strains, locus YPR141C, strain kar3, active compounds read low 0.976 | S. cerevisiae deletion strains, locus YPR163C, strain tif3, active compounds read low 1.01 | S. cerevisiae deletion strains, locus YPR167C, strain met16, active compounds read low 0.993 | S. cerevisiae deletion strains, strain wtn01, active compounds read low 0.997 | S. cerevisiae strains, strain wild type, active compounds read low 1.03

Source: PubChem BioAssay AID1159580 (chemical genetic matrix, 2015)
